Measured values taken from PubChem BioAssay (NCI).
“And” between values parts separate entries of the source, which are not always exact repeats. Identical values can stand only once. Compounds without any hit were thinned out: in the full panel of roughly 83,000, 20% have a hit.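 Testing used 96-well plates and a 48-hour single-concentration exposure. Example: -40 means 40% of the starting cells died.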 The source made the active and inactive calls. The calls were made as follows: active = growth percent below 10; inactive = the rest.

Tested on: MDA-MB-468 breast
Test: NCI-60 one-dose screen, 48 h (100 = growth as untreated, 0 = no growth, -100 = all killed)
Details: 10 µM unless noted

**Q.** For `NCCOCCOc1ccccc1`, which growth is on record?
**A.** 118% (inactive)

**Q.** `CC(=O)OC[C@]12CCC(C)(C)C[C@H]1[C@@]1(O)[C@H](O)C[C@@H]3[C@@]4(C)CCCNC(C)(C)[C@@H]4CC[C@@]3(C)[C@]1(C)CC2` was tested. Which growth did it give?
**A.** 115% (inactive)

**Q.** For `O=C(NCCNC(c1ccccc1)C(NCCNC(=O)c1ccccc1)c1ccccc1)c1ccccc1` (configuration not stated), which growth is on record?
**A.** 81.5% (inactive)

**Q.** For `CC(CCc1ccc(Cl)c(Cl)c1)NCc1ccc(C(C)(C)C)cc1` (configuration not stated), which growth is on record?
**A.** 30.8% (inactive)

**Q.** For `COc1cc(/C=C\c2cc(/C=C\c3ccc(O)c(OC)c3)n(C(=O)CNc3ccc(Cl)cc3)n2)ccc1O`, which growth is on record?
**A.** 1.63% (active)

**Q.** For `CC(C)[C@@]12C[C@@H](OC(=O)[C@H]3CO3)[C@@](C)(O1)[C@@H]1CC[C@@H](C)[C@H]1[C@@H]2OC(=O)/C=C/c1ccccc1`, which growth is on record?
**A.** 85.8% (inactive)

**Q.** With `CC1=CC(=O)c2ccccc2C1=O` as the compound, how does the growth read?
**A.** 111% (inactive)

**Q.** Which growth does the source give for `NS(=O)(=O)c1ccc(CCn2c(-c3ccc(C(=O)O)cc3)nc(-c3ccccc3)c2-c2ccccc2)cc1` here?
**A.** 112% (inactive)

**Q.** Which growth does the source give for `CC(C)=CCC[C@](C)(O)[C@H]1CC[C@]2(C)[C@@H]1CC[C@@H]1[C@@]3(C)C/C(=C/c4ccccc4)C(=O)C(C)(C)[C@@H]3CC[C@]12C` here?
**A.** 94.7% (inactive)

**Q.** How did the growth turn out when `C=C(C)[C@@H]1CC[C@]2(C(=O)OC)CC[C@]3(C)[C@H](CC[C@@H]4[C@@](C)(CC/C(N)=N/O)[C@H](C(=C)C)CC[C@]43C)[C@@H]12` was run?
**A.** 99.5% (inactive)

**Q.** With `C=C(C[n+]1ccccc1)[C@@H]1CC[C@]2(C(=O)OC)CC[C@]3(C)[C@H](CC[C@@H]4[C@@]5(C)CCC(=O)C(C)(C)[C@@H]5CC[C@]43C)[C@@H]12` as the compound, how does the growth read?
**A.** 7.22% (active)

**Q.** For `CCN1C(=O)/C(=c2\sc3n(c2=O)C2C(NN=3)N(CC)C(=S)N2CC)c2ccccc21` (configuration not stated), which growth is on record?
**A.** 104% (inactive)

**Q.** With `COc1cc2ncnc(-n3ncc4cc(NC(=O)Nc5ccc(Cl)c(C)c5)ccc43)c2cc1OC` as the compound, how does the growth read?
**A.** 93.6% (inactive)

**Q.** How did the growth turn out when `C#CCn1c(C)cc(C)c(C#N)c1=O` was run?
**A.** 132% (inactive)

**Q.** With `c1ccc2c(c1)Nc1cc3ccccc3cc1N2` as the compound, how does the growth read?
**A.** 40.3% (inactive)

**Q.** `CO[C@H](C(=O)[C@@H](O)[C@@H](C)O)[C@@H]1Cc2cc3cc(O[C@H]4C[C@@H](O[C@H]5C[C@@H](O)[C@H](O)C(C)O5)[C@H](O)C(C)(O)O4)cc(O)c3c(O)c2C(=O)[C@H]1O[C@H]1C[C@@H](O[C@H]2C[C@@H](O[C@H]3C[C@@H](OC)[C@H](O)C(C)O3)[C@@H](O)C(C)O2)[C@H](O)C(C)O1` (some centres not stated) was tested. Which growth did it give?
**A.** 14% (inactive)

**Q.** How did the growth turn out when `O=c1nc(Nc2ccc([N+](=O)[O-])cc2O)sc2ccccc12` was run?
**A.** 34.3% (inactive)

**Q.** `CC(C)Cc1ccc(C(C)C(=O)NCc2ccc(Cn3c(=O)sn(CCCI)c3=O)cc2)cc1` (configuration not stated) was tested. Which growth did it give?
**A.** 64.3% (inactive) and -91.8% (active)

**Q.** With `COc1cc(C2NC(=O)C(C#N)=C(Nc3cccc(C)c3)S2)ccc1O` (configuration not stated) as the compound, how does the growth read?
**A.** 96.6% (inactive)

**Q.** With `O=C(/C=C/C12c3ccccc3C(c3ccccc31)C1C(=O)N(c3ccccc3)C(=O)C12)c1ccc(Cl)cc1` (configuration not stated) as the compound, how does the growth read?
**A.** 3.08% (active)

**Q.** With `COC(=O)CCCNS(=O)(=O)c1cc(C(=O)Nc2ccc(NC(=O)c3cc(S(=O)(=O)NCCCC(=O)OC)c(O)c(O)c3O)cc2)c(O)c(O)c1O` as the compound, how does the growth read?
**A.** 98.7% (inactive)

**Q.** For `CCOC(=O)Cn1nnc(-c2ccc(OCc3ccccc3F)cc2)n1`, which growth is on record?
**A.** 90.4% (inactive)

**Q.** `O=C(Nc1cccc2ccccc12)NC1CC1` was tested. Which growth did it give?
**A.** 96% (inactive)

**Q.** With `CCCCCn1c(C)cc(/C=C\c2ccc3cc(C)ccc3[n+]2C)c1C` as the compound, how does the growth read?
**A.** -82.4% (active)

**Q.** For `COc1cc(/C=C/C(=O)c2c(C)oc3nc[nH]c(=O)c23)ccc1O`, which growth is on record?
**A.** 113% (inactive)

**Q.** `O=C1OCC2=C1C(c1cccc(C(F)(F)F)c1)c1cc3c(cc1N2CCO)OCCO3` (configuration not stated) was tested. Which growth did it give?
**A.** 13.5% (inactive)

**Q.** With `O=S(=O)(Nc1ccc(-n2cnc3cc(-c4ccc(O)cc4)ccc32)cc1)c1ccccc1` as the compound, how does the growth read?
**A.** 100% (inactive)

**Q.** For `CCN(CC)CCCCCCCCNc1c2ccc(Cl)cc2nc2ccc(OC)cc12`, which growth is on record?
**A.** -93.2% (active)

**Q.** `CCN1CCN(C(=S)SCC(=O)Nc2nc3ccc(C)cc3s2)CC1` was tested. Which growth did it give?
**A.** 104% (inactive)

**Q.** Which growth does the source give for `Cc1ccc(S(=O)(=O)OCCCOS(=O)(=O)c2ccc(C)cc2)cc1` here?
**A.** 100% (inactive)

**Q.** Which growth does the source give for `Cn1c2c(c3ccc(Cl)cc31)-n1cccc1C2=O` here?
**A.** 104% (inactive)

**Q.** Which growth does the source give for `O=C(Nc1cccc(-n2cc(-c3ccncc3)c(-c3ccc(O)c(Cl)c3)n2)c1)c1ccc(N2CCOCC2)c(C(F)(F)F)c1` here?
**A.** 65.9% (inactive)
